From PubChem
An excerpt weighted towards active compounds, which were near 1.6% of everything screened.
MT1-MMP txn act: MT1-MMP promoter transcription activation; HT1080 MT1-MMP promoter luciferase reporter, luminescence, overnight; active compounds read high; activation factor at 10 µM; actives 0.16% (n = 86,000);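 active = activation factor of at least 2 for MT1-MMP transcription at 10 µM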
PTPN22 inh 2: blocks human PTPN22 phosphatase activity | Q9Y2R2 | recombinant LYP catalytic domain, DiFMUP fluorescence | inhibition, % at 2 µM | actives 0.21% (n = 96,000) | AID 640;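 active = inhibition at 2 µM at or above a set limit, the screen mean plus 3 SD, cut at about 24% in these data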;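 also: 0% = DMSO with enzyme and 100% = enzyme fully blocked by orthovanadate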
TNAP act mid DEA: human TNAP activation, intermediate phosphate acceptor | P05186 | purified TNAP, CDP-star luminescence, 100 mM DEA, 30 min; active compounds read high; scale: 0 levamisole-inhibited, 1 vehicle-only enzyme | activation factor at 20 µM | 64,000 tested, under 10 active | AID 813;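 active = activation factor of at least 2 at 20 µM, relative to controls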
PLAP activator: activators of human placental alkaline phosphatase | purified PLAP enzyme, luminescent substrate read-out; active compounds read high | activation fold at 20 µM | actives 1.2% (n = 96,000); in the data active = activation fold above about 2
Target sequence (P05187 whole entry, looked up): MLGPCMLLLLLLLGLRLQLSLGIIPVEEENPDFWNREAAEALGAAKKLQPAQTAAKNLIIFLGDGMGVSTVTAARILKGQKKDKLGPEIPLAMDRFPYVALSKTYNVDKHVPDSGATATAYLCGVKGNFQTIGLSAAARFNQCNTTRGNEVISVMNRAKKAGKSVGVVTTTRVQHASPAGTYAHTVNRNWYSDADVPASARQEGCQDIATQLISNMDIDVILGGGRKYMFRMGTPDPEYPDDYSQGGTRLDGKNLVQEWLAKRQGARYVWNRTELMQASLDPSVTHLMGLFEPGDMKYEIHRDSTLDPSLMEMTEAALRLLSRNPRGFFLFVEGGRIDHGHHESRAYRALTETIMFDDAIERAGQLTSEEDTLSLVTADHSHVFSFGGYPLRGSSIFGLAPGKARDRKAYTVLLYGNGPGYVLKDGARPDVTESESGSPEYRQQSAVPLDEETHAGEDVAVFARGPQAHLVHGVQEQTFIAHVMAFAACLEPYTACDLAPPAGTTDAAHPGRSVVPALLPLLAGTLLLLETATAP
PTPN22 act: LYP (human) phosphatase activation; Q9Y2R2; recombinant LYP, DiFMUP fluorescence; 0 = plate median, 100 = signal doubled; activation, % at 2 µM; actives 0.11% (n = 96,000); AID 697;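 active = activation at 2 µM above a set limit, the mean plus 5 SD, cut at about 37% in these data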
* = called active by the depositor; nt = not tested or not shown.

SMILES	MT1-MMP txn act	PTPN22 inh 2	TNAP act mid DEA	PLAP activator	PTPN22 act
COc1ccc(CCN2C(=O)c3[nH]nc(-c4ccccc4O)c3C2c2cccc(Cl)c2)cc1 (stereo not drawn)	1.1	6	nt	1	-4
Cc1cc(C)cc(OCC(=O)NNC(=O)c2cc(C)[nH]n2)c1	nt	-5	nt	2.7*	8
CC(=O)Nc1nc2n(n1)C(c1ccc(F)cc1)C=C(c1ccccc1)N2 (stereo not drawn)	1.1	-4	0.9	1.1	2
Cc1ccc(NC(=O)CN2C(=O)S/C(=C\c3ccc(-c4cccc(C(=O)O)c4C)o3)C2=O)cc1	1.1	56*	nt	1.6	-54
Cc1ccc(NC(=O)CCSc2nnnn2-c2ccc3c(c2)OCO3)cc1C	1	-21	0.9	1.2	17
Cc1sc(NC(=S)NC(=O)C(C)(C)C)c(C(N)=O)c1C	nt	-4	nt	1	6
COC(=O)[C@@]1(Cc2ccccc2)[C@H]2c3cc(C(=O)N4CCCC4)n(C)c3C[C@H]2CN1C(=O)c1ccccc1	1.1	nt	nt	nt	nt
O=C(CSc1nc2ccc(S(=O)(=O)N3CCOCC3)cc2[nH]1)N1CCOCC1	1.1	34*	1	1.1	-36
CC(=O)N1[C@H](Cc2ccccc2)C=C[C@]1(C)C(=O)NCc1ccccn1	1.1	nt	nt	nt	nt
CC(OC(=O)c1ccccc1NCc1ccco1)C(=O)Nc1ncc(Cl)cc1Cl (stereo not drawn)	0.9	nt	0.9	0.9	nt
CCC(Sc1nc(C)cc(C)n1)C(=O)Nc1ccc(Cl)cn1 (stereo not drawn)	2*	4	nt	nt	-5
O=C(Nc1ccc2c(c1)OCO2)C1CCN(Cc2cnn(-c3ccccc3)c2-n2cccc2)CC1	nt	7	1	2.9*	-9
COC(=O)CNC(=O)/C=C/c1ccc(OC)cc1	nt	0	nt	0.9	4
Cc1ccccc1C(=O)NNC(=S)NC(=O)c1ccc(Cl)cc1Cl	nt	2	nt	1.1	-6
CCN(CC(=O)N1CCCCCC1)S(=O)(=O)c1ccc(Cl)cc1	1.2	-4	0.9	1.1	1
CCOc1cc(C(c2c(C)[nH][nH]c2=O)c2c(C)[nH][nH]c2=O)ccc1OCc1ccc([N+](=O)[O-])cc1	1.1	4	nt	2.7*	-2
Cc1n[nH]c(C)c1CCc1nc2c3ccccc3nc(SCC(=O)Nc3ccccc3F)n2n1	nt	-6	nt	2.2*	3
COC(=O)[C@@]1(Cc2ccc(OC)cc2)[C@H]2c3cc(C(=O)N4CCCC4)n(Cc4cc(F)c(F)c(F)c4)c3C[C@H]2CN1C(=O)c1ccccc1	1.2	nt	nt	nt	nt
Nc1c(C(=O)Nc2nc3ccccc3s2)sc2nc(-c3cccs3)ccc12	nt	35*	nt	1.4	-31
CCc1c(C)sc(NC(=O)Cn2nc(C(F)(F)F)c3c2CCCC3)c1C#N	nt	9	nt	1.2	-4
CC1CCC2(CC1)C(Nc1cccc(Cl)c1)=NC(=S)N2CC#N (stereo not drawn)	1.3	4	nt	nt	-8
S=c1[nH]c2ccc(Cl)cc2[nH]1	1.2	-3	0.9	nt	0
Cn1nc(C(=O)NCc2ccccc2)c2ccccc2c1=O	1	5	1	1	-5
COc1ccc(-c2nc(-c3ccccc3)c(-c3cccs3)[nH]2)cc1OC	1.2	1	nt	2*	-4
Cn1c(=O)cc(SCC(=O)NCCN2CCN(c3ccccc3F)CC2)c2cc(Cl)ccc21	1	33*	0.9	1.4	-33
SMILES	MT1-MMP txn act	PTPN22 inh 2	TNAP act mid DEA	PLAP activator	PTPN22 act
C/C(N)=C(/C#N)C(=O)COC(=O)c1ccncc1	1.1	-2	1	2.3*	0
COc1ccccc1NC(=O)CCN1CCN(Cc2ccccc2)CC1	1.2	4	nt	2*	-2
Cc1ccc(NC(=O)CSc2nc3ccccc3c(=O)n2CCCC(=O)N2CCCC2)cc1	1.3	1	1	1	-4
CN(CC(=O)NC(c1ccccc1)c1ccccc1)Cc1nc2ccccc2c(=O)[nH]1	1.1	-6	nt	4.9	6
Cc1ccc(OCc2nc(-c3ccccn3)n[nH]2)cc1	1.5	7	nt	2.6*	-6
Cc1csc(NC(=O)CNS(=O)(=O)c2cccs2)n1	1	-5	1.1	2*	3
CCc1nnc(NC(=O)CSc2nnc(CCc3nc4ccccc4[nH]3)n2C)s1	1.1	-1	1	1.2	0
CCOC(=O)CC(=O)CSc1nc2c(C)c(C)ccc2cc1C	nt	24*	nt	0.8	-27
OCCN1CCN(Cc2cc(Cl)c3cccnc3c2O)CC1	0.9	-2	nt	2.2*	3
CCc1cc(C(=O)NNC(=S)Nc2cccc(C)c2)cs1	1.9	-6	nt	nt	6
Cc1ccc(C(O)c2nc3ccccc3n2C(C)C)cc1 (stereo not drawn)	1	-17	1	2.6*	16
c1ccc(CCCNc2ncnc3nc[nH]c23)cc1	nt	nt	1.3	1.9	nt
CC(C)CC1(C(=O)NCc2cc(F)cc(C(F)(F)F)c2)C=CCN1C(=O)c1ccccc1 (stereo not drawn)	1	nt	nt	nt	nt
COc1cccc(COc2ccccc2C2Nc3ccc(Br)cc3C(=O)N2NC(=O)c2ccncc2)c1 (stereo not drawn)	nt	0	nt	1.3	2
O=C(Oc1ccc(-c2nnco2)cc1)N(c1ccccc1)c1ccccc1	1.2	0	0.9	1.4	2
O=C(Oc1c(CN2CCOCC2)cc(Cl)c2cccnc12)c1ccc(F)cc1	1	-1	1	2*	3
C=CCn1c(Cc2ccc(OC)cc2)nnc1SCc1nc2ccccc2c(=O)[nH]1	1	-5	0.9	1.3	3
CCOC(=O)N1CCN(C(=O)CCCn2c(=S)[nH]c3ccccc3c2=O)CC1	1	-7	1	1.4	2
COc1ccc(OCCCc2c(C)n[nH]c2C)cc1	1.1	0	nt	2.3*	2
O=c1nc(N2CCCCC2)nc(Nc2ccccc2)[nH]1	1.1	5	nt	2.3*	-6
CCOc1ccc(C2C(C#N)=C(N)SC(N)=C2C#N)cc1OCC	1.1	nt	1	2.6*	nt
CCOC(=O)C1=C(C)OC(N)=C(C#N)C1c1c(C)nn(-c2ccc(C)cc2)c1Cl (stereo not drawn)	1.1	33*	0.9	1.4	-30
COc1ccc(Oc2cn[nH]c2-c2ccc(O)cc2O)cc1	1.3	-1	1	2.2*	1
COc1ccc(C(NC(C)=O)c2ccc3cccnc3c2O)c(OC)c1 (stereo not drawn)	0.5	nt	1.3	2.4*	nt
CCOC(=O)c1ccc(N2C(=O)c3n[nH]c(C)c3C2c2ccc(OC)cc2)cc1 (stereo not drawn)	0.9	8	1	2.6*	-10
SMILES	MT1-MMP txn act	PTPN22 inh 2	TNAP act mid DEA	PLAP activator	PTPN22 act
Cc1cc(C)nc(NC2=NCC(=O)N2c2ccc3c(c2)OCCO3)n1	1.2	8	1	2*	-4
Cc1cc(Cl)ccc1OCc1n[nH]c(=S)n1C1CCCCC1	1.4	4	nt	1.3	-4
Cc1ccc(NC2=NC3(CCCCC3)N=C(N)N2)c(C)c1	1.1	-4	0.9	2.2*	1
Cc1ccc(C(=O)Nc2ccon2)cc1S(=O)(=O)N1CCCC1	1.3	-7	nt	0.8	4
CCCC/C=C/C(NC(=O)c1ccc(C(F)(F)F)cc1)c1ccccc1 (stereo not drawn)	1.9	nt	nt	nt	nt
CC1CCN(CCc2nc3cc(NC(=O)NC4CCCCC4)ccc3n2C)CC1	1.1	5	nt	2*	-3
